# HEK293 cAMP ctrl – counter-screen for TSHR agonists: cAMP increase in parental HEK293 | 73,000 compounds, 2.5% hits | Potency, µM (highest dose often 57.1 µM), inactives show top-dose activation, usual class: activators | parental HEK293 CNG cAMP sensor, membrane potential fluorescence; further: % of control where 0% means no effect; nearly all actives have a fitted effect of over 55% in size
#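 Parental HEK 293 cells stably expressing a modified CNG channel (no TSHR) report cAMP rise as membrane depolarization. Membrane potential dye with 100 uM RO 20-1724 was loaded for 60 min at room temperature, then compound added for 30 min; fluorescence read at 590 nm.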
# Luciferase inh – firefly luciferase inhibition; P08659; purified firefly luciferase, luminescence, 8 min; Potency, µM (titrated, usually from 57.1 µM), inactives show top-dose activity change, negative = inhibition, actives largely listed as inhibitors; 72,000 compounds, 2.2% hits; AID 411; further: on the % scale 0 is the no-effect control and ±100 the full control effect; nearly all actives have a fitted effect of over 40% in size
#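 Substrate buffer containing 10 uM ATP (pH 7.2 imidazole, Mg2+, KCl, detergent, BSA) is dispensed, compound pinned in, then luciferase/luciferin detector mix added. After 8 min at ambient temperature, light output is measured.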
# TSHR agonist – TSH receptor (human) agonism. Potency, µM (series often up to 57.1 µM), for the others: top-dose activation, hits mostly activators. AID 926. HEK293-CNG-TSHR cells (CNG channel as cAMP sensor), membrane potential dye, cAMP. 73,000 compounds, 0.48% hits. P16473; active means well fitted activation curve with a large enough effect in the main read-out, with a control signal flat, not every such curve was filed as active; inconclusive means small, poorly fitted or top-dose-only effect, or a change in a side signal; inactive means no such curve, though single readings can be large or run the other way; % of control where 0% means no effect;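 further: the control signal comes from parental cells without the receptor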
# Target sequence (P16473 whole entry, looked up): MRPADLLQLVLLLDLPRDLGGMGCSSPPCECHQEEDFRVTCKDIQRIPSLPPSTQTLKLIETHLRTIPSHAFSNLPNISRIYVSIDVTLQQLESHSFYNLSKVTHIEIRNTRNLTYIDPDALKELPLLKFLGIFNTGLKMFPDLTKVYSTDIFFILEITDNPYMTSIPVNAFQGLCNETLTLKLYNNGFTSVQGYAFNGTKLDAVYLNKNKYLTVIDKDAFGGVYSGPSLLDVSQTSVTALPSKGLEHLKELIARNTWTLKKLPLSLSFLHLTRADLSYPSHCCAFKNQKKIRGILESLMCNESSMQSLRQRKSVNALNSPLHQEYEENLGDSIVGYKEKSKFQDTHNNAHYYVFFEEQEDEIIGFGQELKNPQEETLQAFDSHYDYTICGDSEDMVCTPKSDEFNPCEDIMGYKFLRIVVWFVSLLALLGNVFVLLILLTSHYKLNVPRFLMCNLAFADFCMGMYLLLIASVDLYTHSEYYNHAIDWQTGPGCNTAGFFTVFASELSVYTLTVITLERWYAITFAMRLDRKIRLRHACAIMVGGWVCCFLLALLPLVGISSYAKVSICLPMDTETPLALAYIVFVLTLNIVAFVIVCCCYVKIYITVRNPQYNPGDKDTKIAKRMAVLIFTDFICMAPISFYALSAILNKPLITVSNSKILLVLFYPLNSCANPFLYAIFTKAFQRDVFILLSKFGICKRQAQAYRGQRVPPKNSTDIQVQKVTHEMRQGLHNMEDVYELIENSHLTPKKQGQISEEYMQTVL
#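 HEK 293 cells stably expressing TSHR and a cAMP-gated CNG channel; parental CNG-only cells as counterscreen. Cells preloaded 60 min with membrane potential dye plus 100 uM RO 20-1724, then compound 30 min; fluorescence read at 590 nm.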
# PK Bst – modulators of Bacillus stearothermophilus pyruvate kinase; purified pyruvate kinase, luminescence ATP production; ribose 5-phosphate activator present at AC10; Potency, µM; 51,000 compounds, 1.2% hits; AID 361; in the data active means potency below about 11 µM; inconclusive means mostly about 12 µM to 25 µM;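 the screen sought inhibitors and activators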;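 further: scaled between full activation by ribose 5 phosphate and full inhibition by luteolin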
# * marks the source's active call; other numbers are inactive results; i = inactive; u = inconclusive; x = not tested or not shown; ! = not active in a repeat; [ ] = another dose, or the depositor's remark. A selection: hits, their analogues and other compounds. The true share with any hit is near 5.2%. Unless noted, the call rests on the fitted dose curve; in most records, active means well fitted curve in the direction sought with a large enough effect; inconclusive means small, poorly fitted or top-dose-only effect, or another doubt; inactive means no such curve, though single readings can be large; an effect the other way counts as inactive or inconclusive. Potency means the concentration at half of the fitted maximal effect.
SMILES,HEK293 cAMP ctrl,Luciferase inh,TSHR agonist,PK Bst
Oc1ccc(Cn2c(-c3ccc(O)cc3)nc3ccccc32)cc1,-1%[11.4 µM],2%[11.4 µM],5%[11.4 µM],x
CCOCC(=O)Nc1nc2ccc(OC)cc2s1,5%,u,-3%,x
O=S(=O)(c1cccc2cccnc12)N1CCc2ccccc21,u,2%,u,1.4*
COc1ccc(C2NC3=C(CCC3)C3(C#N)C(OC)(OC)N=C(N)C23C#N)cc1 (stereo unspecified),x,0%[25.5 µM],x,>11
O=C(NC1CCCCC1)c1cc2nc3c(c(C(F)(F)F)n2n1)CCCC3,u,-11%,u,>57
COCC(=O)N1CCC2(CC1)CN(c1ccccn1)C2,16µM*,0%[11.4 µM],u,x
CC1(C)CC(=O)C2=C(C1)NC(=O)CC2C(=O)NCc1ccc(F)cc1 (stereo unspecified),18%,0%,1%,>57
Clc1ccccc1-c1nc(-c2cccnc2)no1,19%,13µM*,8%,u
O=C(c1ccc2c(c1)OCO2)N1CCCC(c2ccccc2)C1 (stereo unspecified),10µM*,3%,u,>57
O=C(NC1=NC2CCCCC2N1)c1ccccc1 (stereo unspecified),9%,1.3µM*,5%,u
COc1ccc(C(=O)/C=C/N2CCCCC2)cc1OC,-1%[11.4 µM],-22%,10%[11.4 µM],x
O=C(NC1=NCCS1)c1ccc(-c2ccc(Cl)cc2)o1,3%,7.9µM*,-2%[11.4 µM],5.4*
CCOc1ccccc1OCc1nn2c(-c3ccc(C)cc3)nnc2s1,25µM*,-2%,u,u
COc1ccccc1N1CCN(CCCNc2cc(=O)n(C)c(=O)n2C)CC1,13µM*!,2%,u,x
CC[C@H](C)N(C)C(=O)c1cc2ccccc2c(-c2ccccc2Cl)n1,u,-5%,25µM*,x
Cc1ccc(Cl)cc1N1CCN(Cc2nnnn2Cc2ccco2)CC1,7.9µM*,1%,u,>57
CC1=C(SCCC#N)S/C(=C2\SC(C)=C(SCCC#N)S2)S1,-48%,-1%,u,>57
O=C(c1csc2c1CCCC2)N1CCN(c2ncccn2)CC1,19%,4%,15%,x
COc1ccc(CNc2n[nH]c(NCc3ccc(OC)c(OC)c3)n2)cc1OC,2%,3%,2%,>57
O=C(Nc1sc2c(c1C(=O)O)CCCC2)c1cccs1,-11%,-11%,6%,x
Cc1cccc(OCC(=O)Nc2ccccc2N2CCN(C(=O)C(C)C)CC2)c1C,1.6µM*,2%,u,>57
O=C(O)CCSCC(=O)c1ccc2c(c1)OCCO2,14%,-5%,21%,>57
COc1cccc(C2=NOC(C(=O)Nc3cccnc3)C2)c1 (stereo unspecified),14%,0%,7%,>57
COc1cc(C(=O)N2CCN(C(=O)COc3ccc4ccccc4c3)CC2)cc(OC)c1OC,2%,7.9µM*,9%,x
O=C(NC1CCCCCC1)c1c(O)c2cccc3c2n(c1=O)CCC3,25%,0%,11%,>57
SMILES,HEK293 cAMP ctrl,Luciferase inh,TSHR agonist,PK Bst
Nc1cccc(B(O)O)c1,3%,x,0%,x
CCOC(=O)C(CC)Sc1nnc2n1C(C)(C)Cc1ccccc1-2 (stereo unspecified),20µM*,-4%,u,>57
COC(=O)c1ccccc1NC(=O)NC1CCN(Cc2ccccc2)CC1,8%,2%,3%,>57
Cc1cc(C)c2nc(-c3ccccn3)cc(C(=O)NCc3ccco3)c2c1,25µM*,-5%,u,>57
COC(=O)CSc1nnc2n1C(C)(C)Cc1ccccc1-2,11%,0%,4%,>57
CSc1nc(N2CCOCC2)c2c3c(sc2n1)CCC3,25%,4%,14%,>57
Cc1ccc2[nH]c(-c3ccccc3)cc(=O)c2c1,22%[11.4 µM],5µM*,21%[11.4 µM],x
COC(=O)c1ccccc1NC(=O)Nc1nnc(N2CCCCC2C)s1 (stereo unspecified),-7%,-1%,-1%,x
CCOC(=O)CSc1nc2cc(OC)ccc2cc1C#N,29%,-10%,14%,>57
O=C(Cn1cnc2ccccc2c1=O)Nc1ccc2c(c1)OCCO2,-1%,13µM*,4%,i
c1ccc2c(c1)oc1c(Nc3ccc(CN4CCOCC4)cc3)ncnc12,15%,16µM*,x,i
c1ccc(N2CCN(Cc3nnnn3C3CCCCC3)CC2)cc1,u,-3%,u,>57
CCOC(=O)c1ccccc1NC(=O)CC1SC(=NC)N(C)C1=O (stereo unspecified),u,1%,u,>57
CCc1cccc2nc3c(c([Si](CC)(CC)CC)c12)Cn1c-3cccc1=O,25µM*,x,u,x
CCN(CC)S(=O)(=O)c1ccc(Cl)c(C(=O)NCC2CCCO2)c1 (stereo unspecified),24%,2%,1%,>57
COc1ccccc1-c1nnc2sc(-c3cc4ccccc4o3)nn12,25µM*,-1%,u,x
S=c1nc(-c2ccccc2)n(Cc2ccco2)c2c1CCCC2,43%,x,5µM*,x
CCOc1ccc(OCC)c(S(=O)(=O)NCc2cccnc2)c1,2%,x,16%,x
CCOCCCN(C(=O)CNC(=O)c1ccco1)C(C(=O)NC1CCCC1)c1ccccc1C (stereo unspecified),32µM*,-2%,u,>57
CCOC(=O)N1CCN(c2ccc(C(=O)c3cccc(F)c3)cc2)CC1,20µM*,-5%,u,>57
Oc1ccccc1Nc1ncnc2c1oc1ccccc12,12%,-2%,7%,>57
COc1ccc(CCNS(=O)(=O)c2ccc3c(c2)oc(=O)n3C)cc1OC,-1%,2%,-1%,x
CCOc1ccccc1NC(=O)CSc1ncnc2c1oc1ccccc12,25µM*,2%,u,>57
Cc1cc(C(=O)COc2ccc(-c3nnco3)cc2)c(C)n1Cc1ccccc1,13µM*,0%,u,>57
CCOCC(=O)Nc1cccc(Br)c1,12%,-1%,27%,>57
SMILES,HEK293 cAMP ctrl,Luciferase inh,TSHR agonist,PK Bst
COc1ccc(C(=O)N=c2nc3ccccn3s2)cc1,-9%,0.5µM*,1%,0.68*
CC1Cc2ccccc2N1C(=O)C1CCCN(S(=O)(=O)c2cccc3cccnc23)C1 (stereo unspecified),3%,2%,12%,x
Cc1cccc2nc(=S)n(C(=O)c3ccco3)n12,-2%,2µM*,-6%,u
Cc1noc(C)c1CSc1nc2ccccc2c(=O)n1-c1ccc(F)cc1F,16µM*,-1%,u,>57
Cc1nnc(SC(C)C(=O)Nc2ccc3c(c2)OCCO3)s1 (stereo unspecified),2%,-4%,3%,>57
CCCn1c(SCC(=O)Nc2ccccc2N2CCCCC2)nc2c1c(=O)n(C)c(=O)n2C,1µM*,5%,u,>57
O=C(Nc1cccnc1)c1cc(-c2ccc3c(c2)OCO3)on1,5%,0.79µM*,2%,x
CN(C)c1ncc2nc(CCc3ccccc3)c(=O)n(CCc3ccccc3)c2n1,u,1%[11.4 µM],u,x
Oc1ccccc1-c1cc(-c2ccccc2Cl)[nH]n1,-9%,13µM*,-3%,u
O=c1cnn([C@@H]2O[C@H](CO)[C@@H](O)[C@H]2O)c(=O)[nH]1,-8%,x,-1%,x

# Screening data as filed in PubChem.
